Bioassay records as filed in PubChem.
Only some compounds are listed: those with a hit (about 4.6% of all), similar ones and a draw of the others.
TRHR enhancer: qHTS for Small Molecule Agonists and Allosteric Enhancers of Human TRH Receptor: Primary Screen for Enhancers. TRHR cells, fluo-8 calcium fluorescence, EC20 TRH enhancement. enhancement, % at 2 µM. 360,000 compounds, 0.66% hits. AID 493056, 2011. Thyrotropin-releasing hormone receptor (Homo sapiens), P34981; in the data active = enhancement above about 30%; note: 0% is about no effect
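TRHR-expressing cells loaded with fluo-8 calcium dye were read kinetically (ex 480/em 530) during compound addition, then stimulated with an EC20 of TRH (10 nM final). Enhancement of the Gq-mediated intracellular calcium response was scored.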
Epigenetic derep: Quantitative High-Throughput Screen for Regulators of Epigenetic Control; murine LDR cells, GFP reporter derepression, 30 h; Potency, µM (doses to about 53.9 µM), for inactives: top-dose GFP activation, most hits filed as activators; 280,000 compounds, 0.2% hits; active = well fitted activation curve with a large enough effect; inconclusive = small, poorly fitted or top-dose-only effect; note: potency is the fitted concentration of half-maximal effect; % of control where 0% means no effect; nearly all actives have a fitted effect of over 60% in size
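Murine LDR cells carrying a silenced, genomically integrated CMV-driven GFP reporter were exposed to compound for 30 hours at 37 C. After PBS washes, GFP-positive cells (20–120 um objects) were counted by laser-scanning microplate cytometry.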
D1 potentiator: Potentiators of Human D1 Dopamine Receptor: qHTS | D(1A) dopamine receptor (Homo sapiens), P21728 | AID 504651, 2011 | potentiation, % at 10 µM | 360,000 compounds, 0.036% hits | HEK293 TREx D1 cells, calcium flux, dopamine EC20 potentiation; in the data active = potentiation above about 30%; note: 0% is about no effect
Target sequence (P21728 whole entry, looked up): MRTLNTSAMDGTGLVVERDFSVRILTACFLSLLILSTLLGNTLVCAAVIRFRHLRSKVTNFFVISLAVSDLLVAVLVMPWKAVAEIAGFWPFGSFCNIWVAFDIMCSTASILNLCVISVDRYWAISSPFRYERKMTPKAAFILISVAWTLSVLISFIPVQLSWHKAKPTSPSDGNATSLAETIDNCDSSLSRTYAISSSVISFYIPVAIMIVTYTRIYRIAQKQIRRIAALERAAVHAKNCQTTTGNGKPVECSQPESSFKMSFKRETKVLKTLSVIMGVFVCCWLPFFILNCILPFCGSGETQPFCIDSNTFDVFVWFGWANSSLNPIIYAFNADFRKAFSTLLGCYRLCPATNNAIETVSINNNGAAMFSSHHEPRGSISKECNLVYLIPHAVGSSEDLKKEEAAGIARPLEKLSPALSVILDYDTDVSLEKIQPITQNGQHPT
TRHR ag: qHTS for Small Molecule Agonists and Allosteric Enhancers of Human TRH Receptor: Primary Screen for Agonists | AID 493084, 2011 | Thyrotropin-releasing hormone receptor (Homo sapiens), P34981 | 360,000 compounds, 0.18% hits | TRHR cells, calcium flux fluo-8, FDSS agonist mode | activation, % at 2 µM; note: 0% is about no effect
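TRHR-expressing cells loaded with fluo-8 calcium dye; 23 nL library compound pin-transferred, kinetic FDSS fluorescence (Ex 480/Em 530) recorded about 180 s for agonist-induced calcium release, before a 10 nM TRH EC20 addition for potentiator mode.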
D1 antagonist: Antagonist of Human D 1 Dopamine Receptor: qHTS. D(1A) dopamine receptor (Homo sapiens), P21728. HEK293 TREx D1 cells, calcium flux, dopamine EC80; active compounds read low. activity change, negative = inhibition, % at 10 µM. 360,000 compounds, 3.2% hits; in the data active = activity change below about -30%; note: % is set by controls: 0 for no effect and ±100 for the full control effect
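Inducible Hek293 Trex D1 cells (tetracycline, overnight, 30 C). Calcium dye 30–90 min RT. Antagonist mode: EC80 dopamine added after 180 s compound read.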
D1 ag: Allosteric Agonists of the Human D1 Dopamine Receptor: qHTS. D(1A) dopamine receptor (Homo sapiens), P21728. HEK293 T-REx D1 cells, calcium flux, agonist mode. activation, % at 2 µM. 360,000 compounds, 1% hits. AID 504660, 2011; note: 0% is about no effect
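Inducible HEK293 T-REx D1 cells, force-coupled to calcium signalling, were plated at 4000 cells/well with tetracycline and held overnight at 30 C. After no-wash calcium dye loading, compound-evoked calcium rise over 180 s flagged agonists.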
An asterisk follows results filed as active; ? = inconclusive; nt = not tested or not shown; ! = not confirmed by another sample. Cut-off read from the data, not from the text of the source, unless noted: active = activation above about 30%; inactive = the rest.

SMILES	TRHR enhancer	Epigenetic derep	D1 potentiator	TRHR ag	D1 antagonist	D1 ag
O=C(O)c1cc(N/N=C/c2cccnc2)ccc1Cl	-2	-2%	-1	0	-33*	1
c1cc2c(cc1C1CCCCC1)c1c3n2CCCNC3CCC1 (centres undefined)	-2	0%	18	-1	-7	122*
O=C(CCCOc1ccccc1)NCCc1ccccc1	-8	6%	-2	-1	-2	2
CCOc1ccc(NS(=O)(=O)c2ccc(C(=O)N3CCCC(C)C3)cc2)cc1 (centres undefined)	9	nt	6	0	-52*	59*
CC1Cc2ccccc2N1Cc1cc(=O)c(OCC(=O)Nc2ccccc2)co1 (centres undefined)	1	nt	-4	0	-33*	3
Cc1nc2nc(NCc3ccc(Br)cc3)[nH]n2c(=O)c1Cc1ccccc1	-1	-2%	-2	0	3	-1
Cc1nn(CC(=O)NCc2ccc(Cl)cc2)c(=O)c2cc3sccc3n12	-2	0%	0	0	-2	-1
O=C(Cc1cccs1)N=Nc1c(O)[nH]c2ccc(Br)cc12	1	0%	0	0	6	2
CCCCCCNC(=O)CC(c1ccccc1)c1cc(Br)ccc1O (centres undefined)	8	0%	-2	0	14	7
Cc1nc(-c2ccc(F)cc2)sc1CCNC(=O)c1cccs1	16	-2%	-3	-1	-64*	10
Cc1cc(-c2ccc(C)c(S(=O)(=O)Nc3ccccc3C(F)(F)F)c2)on1	0	4%	-6	-1	-36*	13
CCCn1nc(NC(=O)c2cccc(Cl)c2)c2cc3cccc(C)c3nc21	2	16µM*	0	0	-9	1
O=C(COc1ccccc1)NCCc1csc(-c2ccc(Cl)cc2)n1	2	2%	-3	0	-49*	14
Cc1cccc(NC(=S)NNC(=O)COc2ccc(Cl)cc2Cl)c1	-7	18%	-8	-1	-17	2
CC1CCN(C(=O)Cn2c(=O)oc3cc(S(=O)(=O)N4CCCCC4)ccc32)CC1	0	1%	48*!	0	-10	2
Cc1cnc(C(=O)OCC(=O)Nc2cc(-c3ccccc3)nn2-c2ccccc2)cn1	32*	nt	2	0	5	1
CCCN1CCC(=O)N([C@H](CSc2ccc(OC)cc2)CC(C)C)CC1	-6	-4%	-2	0	-34*	0
CC(=O)Nc1nc(-c2ccc([N+](=O)[O-])cc2)cs1	3	2%	-5	0	-9	-1
CN(C)CCCNc1oc(/C=C/c2ccc(F)cc2)nc1C#N	2	-1%	-1	-1	3	-1
CC(=O)N1CCN(S(=O)(=O)c2cccc(C(=O)Nc3ccccc3N3CCOCC3)c2)CC1	2	0%	1	0	-12	2
COc1ccc(/C=N/NC(=O)CNS(=O)(=O)c2ccccc2)cc1	6	nt	-6	0	-38*	0
Cc1[nH]c2ccc(C(=O)N3CCN(c4ccccn4)CC3)cc2c1C	-4	nt	-4	0	1	2
Clc1cccc(N2CCN(c3nc4ccccc4c4nc(-c5cccnc5)nn34)CC2)c1	-1	0%	-5	0	14	1
CN1CCN(/N=C/c2ccc(-c3ccc([N+](=O)[O-])cc3Cl)o2)CC1	4	?	-9	12	-8	52*
CCNC(=S)NNC(=O)c1cc(CC(C)C)nc2ccccc12	-5	-2%	-1	0	-46*	2
SMILES	TRHR enhancer	Epigenetic derep	D1 potentiator	TRHR ag	D1 antagonist	D1 ag
Cc1ccc(NC(=O)CSc2nc(=O)n(Cc3cccnc3)c3c2CCC3)cc1F	-6	4%	2	-1	nt	-3
O=C(Nc1nnc(C(F)(F)F)s1)c1ccc(Br)s1	-8	0%	-7	5	-43*	37*
Cc1ccc(C)c(NC(=O)CN2CCCN(Cc3cccc(Cl)c3)S2(=O)=O)c1	1	-3%	-2	0	-79*	6
COc1cc(OC)c2c(OC)cccc2n1	-10	-1%	-4	0	-82*	0
CCOc1ccc(C(=O)NC(=S)Nc2ccccn2)cc1[N+](=O)[O-]	-11	?	-3	0	-4	4
O=C(NCc1ccco1)c1cccn2c(=O)c3cc4ccccc4cc3nc12	8	16µM*	-11	6	-4	30
CCCn1ncc(CN2CCN(Cc3ccc(C)o3)C(CCO)C2)c1C (centres undefined)	6	0%	-11	-1	5	2
CC(C)(C)C1CCc2c(sc(NC(=O)C3CC=CCC3C(=O)O)c2C#N)C1 (centres undefined)	7	0%	0	0	-40*	0
O=C(Nc1ccc(Nc2ccccc2)cc1)c1ccco1	2	-1%	2	0	-5	4
COc1ccc2oc(C(=O)NCc3ccccc3CN3CCCC3)c(C)c2c1	5	nt	nt	1	-57*	6
Cc1ccc(N2CCN(C(=S)Nc3ccc(Cl)cc3)CC2)cc1	10	nt	-2	1	-4	4
COC(=O)c1c(C)n(-c2ccc(C)cc2)c2ccc(O)cc12	-4	0%	-9	0	-62*	2
O=C(O)c1ccccc1-c1c2ccc(=O)cc-2oc2cc(O)ccc12	nt	2%	nt	nt	nt	nt
O=C(Nc1ccc(Cl)cc1)NC1CCCCC1	5	1%	-5	2	-18	9
COc1ccc(NC(=O)Nc2nc(C)cc(C)n2)c(OC)c1	-6	-2%	-12	1	-34*	1
O=C(Nc1ccc(Br)cc1)c1ccc(N2C(=O)C3CCCCC3C2=O)cc1 (centres undefined)	3	nt	-6	1	-37*	4
CCOC(=O)C1CCN(C(=O)c2ccc(CNS(=O)(=O)c3ccc(C)cc3)cc2)CC1	4	0%	-4	-1	-37*	0
Cc1cccc(CN2CCN(CC(=O)Nc3c(C)cccc3C)S2(=O)=O)c1	0	-7%	4	36*	3	5
Oc1ccccc1CNCC12CC3CC(CC(C3)C1)C2	-1	nt	-7	-2	1	53*
O=C(Nc1ccc(C(=O)NCC2CCN(Cc3ccccc3F)CC2)cc1)C1=CSCCO1	1	nt	-3	0	3	4
COc1cc2c(=O)c(S(=O)(=O)c3ccc(C)cc3)cn(Cc3cccc(C)c3)c2cc1OC	5	-8%	0	0	8	15
CCOC(=O)C1(Cc2cccc(OC)c2)CCN(CC(O)CO)CC1 (centres undefined)	-3	-1%	-6	-1	-44*	1
